The source of these data is PubChem BioAssay (NCI).

Some test systems named below: SR leukemia; RPMI-8226 leukemia; OVCAR-8 ovarian; OVCAR-5 ovarian; OVCAR-4 ovarian; SK-OV-3 ovarian; IGROV1 ovarian; OVCAR-3 ovarian; HS 578T breast; NCI/ADR-RES ovarian; T-47D breast; BT-549 breast; MDA-MB-435 melanoma; SW-620 colon; MCF7 breast; HCT-116 colon; HCC-2998 colon; KM12 colon; MDA-MB-468 breast.
Common to all, as to experiment: NCI-60 one-dose screen, 48 h (100 = growth as untreated, 0 = no growth, -100 = all killed)
Holding throughout (conditions): 10 µM unless noted

Compounds without any hit were thinned out: in the full panel of roughly 83,000, 20% have a hit.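 Cell lines were cultured in 96-well plates, exposed to a single compound concentration, and assessed for percent growth 48 hours later.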 A number with no mark means an inactive call. Active and inactive are the calls of the source. The calls were made as follows: active = growth percent below 10; inactive = the rest.

For the compound `COc1ccc(C(=O)/C=C/c2ccc3c(c2)OCCO3)cc1S(N)(=O)=O`, the growth was 17.6% in the assay with SR leukemia; 59.2% in the assay with RPMI-8226 leukemia; 40.7% in the assay with OVCAR-8 ovarian; 105% with OVCAR-5 ovarian; 83.3% with OVCAR-4 ovarian; 99% in the assay with SK-OV-3 ovarian. Further, the growth in the assay with IGROV1 ovarian is 63.6%; in the assay on OVCAR-3 ovarian, 68.1%; in the assay with HS 578T breast it was 87%; with NCI/ADR-RES ovarian it was 53.1%; in the assay on T-47D breast, 53%; in the assay on BT-549 breast it was 65.4%. In addition, the growth in the assay with MDA-MB-435 melanoma was 87.8%; with SW-620 colon, 32.3%; with MCF7 breast, 23.2%; in the assay with HCT-116 colon it was 42.9%; with HCC-2998 colon, 99.1%; with KM12 colon, 85.8%. In addition, in the assay on MDA-MB-468 breast, the growth is 80.7%.
In the case of `COc1ccc(-c2cc(-c3cc(OC)c(OC)c(OC)c3)[nH]c(=O)c2C#N)cc1`, the growth was 80.8% with SR leukemia; 72.2% in the assay with RPMI-8226 leukemia; 13.4% in the assay on OVCAR-8 ovarian; 79.1% in the assay on OVCAR-5 ovarian; 7.74% (active) with OVCAR-4 ovarian; 30.7% in the assay on SK-OV-3 ovarian. In addition, the growth in the assay on IGROV1 ovarian was 36.7%; in the assay on OVCAR-3 ovarian, 102%; with HS 578T breast, 24.2%; in the assay with NCI/ADR-RES ovarian, 42.2%; with T-47D breast, 34.6%; in the assay with BT-549 breast it was 70.5%. Also, the growth in the assay on MDA-MB-435 melanoma was 73.6%; in the assay with SW-620 colon, 93.4%; with MCF7 breast, 86.2%; with HCT-116 colon, 34.7%; in the assay on HCC-2998 colon it was 67.1%; with KM12 colon, 75.8%. The growth in the assay with MDA-MB-468 breast was 79.8%.
For the compound `O=C(Nc1ccc(F)cc1)Nc1nc2ccc([N+](=O)[O-])cc2s1`, the growth was 12.9% in the assay with SR leukemia; -23.5% (active) in the assay on RPMI-8226 leukemia; 11.4% with OVCAR-8 ovarian; 24% with OVCAR-5 ovarian; 16.4% with OVCAR-4 ovarian; -5.21% (active) with SK-OV-3 ovarian. For the same compound, the growth with IGROV1 ovarian is 27.1%; in the assay on OVCAR-3 ovarian, 22.6%; in the assay with HS 578T breast it was -8.39% (active); with NCI/ADR-RES ovarian it was 6.37% (active); in the assay on T-47D breast, -18.1% (active); in the assay on BT-549 breast, -53.2% (active). Moreover, the growth in the assay with MDA-MB-435 melanoma was 0.0184% (active); in the assay on SW-620 colon, 7.92% (active); with MCF7 breast, 1.6% (active); with HCT-116 colon, 1.02% (active); in the assay on HCC-2998 colon, 11.8%; in the assay on KM12 colon it was 9.04% (active). Besides, in the assay with MDA-MB-468 breast, the growth is -23.4% (active).
For the compound `COc1ccc(NC(=O)N/N=C/c2c[nH]c3ccccc23)cc1`, the growth was 23.4% in the assay with SR leukemia; 24.9% with RPMI-8226 leukemia; 20.5% in the assay with OVCAR-8 ovarian; 37.4% with OVCAR-5 ovarian; 69.9% in the assay with OVCAR-4 ovarian; 37.5% in the assay with SK-OV-3 ovarian. For the same compound, the growth is 40.8% with IGROV1 ovarian; -34.1% (active) with OVCAR-3 ovarian; 27.1% in the assay with HS 578T breast; 15.3% in the assay on NCI/ADR-RES ovarian; 43.3% in the assay on T-47D breast; 19.1% in the assay with BT-549 breast. Moreover, the growth is -26.1% (active) with MDA-MB-435 melanoma; 25% in the assay with SW-620 colon; 16.8% in the assay with MCF7 breast; 21.5% in the assay on HCT-116 colon; 44.3% in the assay with HCC-2998 colon; 24.7% in the assay on KM12 colon. Moreover, the growth in the assay on MDA-MB-468 breast was 16.4%.
`CN(C)c1nc(NCCNS(=O)(=O)c2ccc(C3=Nc4c(N)nc(N)nc4NC(c4ccc(Cl)cc4)C3)cc2)nc(N2CCOCC2)n1` (configuration not stated): the growth in the assay with SR leukemia is 31.9%; in the assay with RPMI-8226 leukemia it was 21.4%; in the assay on OVCAR-8 ovarian, 64.3%; in the assay on OVCAR-5 ovarian it was 82.7%; in the assay with OVCAR-4 ovarian it was 66.9%; in the assay on SK-OV-3 ovarian, 75.9%. For the same compound, the growth in the assay with IGROV1 ovarian is 45%; with OVCAR-3 ovarian it was 65.5%; in the assay with HS 578T breast, 45.2%; in the assay with NCI/ADR-RES ovarian it was 85.7%; in the assay with T-47D breast, 43%; in the assay with BT-549 breast it was 35.4%. In addition, the growth in the assay with MDA-MB-435 melanoma is 60.1%; with SW-620 colon, 82.8%; in the assay with MCF7 breast it was 22.4%; with HCT-116 colon, 30.9%; in the assay on HCC-2998 colon it was 39.3%; in the assay on KM12 colon it was 52.9%. Also, the growth in the assay with MDA-MB-468 breast was 6.95% (active).
Turning to `O=C(NNC(=S)NCCc1ccccc1)c1ccc(OCc2nc3ccc(Cl)cc3[nH]2)cc1`, the growth in the assay with SR leukemia is 54.2%; with RPMI-8226 leukemia, 49.1%; in the assay with OVCAR-8 ovarian, 86.2%; in the assay with OVCAR-5 ovarian, 113%; in the assay with OVCAR-4 ovarian, 49.7%; in the assay with SK-OV-3 ovarian, 102%. For the same compound, the growth in the assay with IGROV1 ovarian was 80.3%; in the assay on OVCAR-3 ovarian it was 68.2%; in the assay with HS 578T breast, 81.2%; with NCI/ADR-RES ovarian, 93.9%; in the assay on T-47D breast, 39.4%; with BT-549 breast, 61.5%. Besides, the growth in the assay on MDA-MB-435 melanoma was 84.3%; with SW-620 colon it was 129%; in the assay on MCF7 breast it was 34.2%; in the assay on HCT-116 colon, 64.3%; with HCC-2998 colon, 104%; in the assay on KM12 colon, 63%. The growth in the assay with MDA-MB-468 breast was 61.4%.
For the compound `Cc1ccc(S(=O)(=O)N(CCn2ccnc2[N+](=O)[O-])CCn2ccnc2[N+](=O)[O-])cc1`, the growth was 94.2% in the assay on SR leukemia; 102% in the assay on RPMI-8226 leukemia; 101% in the assay on OVCAR-8 ovarian; 103% in the assay on OVCAR-5 ovarian; 107% in the assay with OVCAR-4 ovarian; 109% in the assay with SK-OV-3 ovarian. Besides, the growth is 109% in the assay on IGROV1 ovarian; 124% in the assay with OVCAR-3 ovarian; 103% in the assay on HS 578T breast; 104% in the assay with NCI/ADR-RES ovarian; 100% in the assay with T-47D breast; 119% in the assay on BT-549 breast. Moreover, the growth with MDA-MB-435 melanoma is 98.7%; in the assay with SW-620 colon, 100%; with MCF7 breast, 100%; in the assay with HCT-116 colon, 102%; with HCC-2998 colon, 114%; with KM12 colon, 105%. The growth in the assay on MDA-MB-468 breast was 96.4%.
`COc1ccc(-c2cc(C(=O)OCc3ccc(Br)cc3)nn2-c2ccc(S(C)(=O)=O)cc2)cc1OC`: the growth with SR leukemia is 62.8%; in the assay on RPMI-8226 leukemia, 52.8%; in the assay on OVCAR-8 ovarian it was 87.3%; in the assay on OVCAR-5 ovarian, 97.8%; with OVCAR-4 ovarian, 73.3%; in the assay with SK-OV-3 ovarian, 83.7%. Moreover, the growth was 95.6% in the assay on IGROV1 ovarian; 80.3% in the assay with OVCAR-3 ovarian; 65.4% in the assay with HS 578T breast; 78.3% in the assay on NCI/ADR-RES ovarian; 48.4% in the assay on T-47D breast; 74% in the assay on BT-549 breast. For the same compound, the growth in the assay with MDA-MB-435 melanoma is 89.8%; with SW-620 colon, 99.2%; with MCF7 breast it was 72.1%; in the assay with HCT-116 colon it was 83.4%; in the assay with HCC-2998 colon, 95.8%; in the assay on KM12 colon it was 93.1%. Further, the growth in the assay on MDA-MB-468 breast is 64%.
